Screening data from PubChem BioAssay.
AMA1-RON2 inh: disrupts binding of P. falciparum AMA1 to RON2 | 360,000 tested, 0.2% active | AID 720542 | Potency, µM (series often up to 58.2 µM), actives largely listed as inhibitors | AlphaScreen AMA1-biotinylated RON2 peptide binding; active = well fitted inhibition curve with a large enough effect; inconclusive = small, poorly fitted or top-dose-only effect; inactive = no such curve, though single readings can be large or run the other way; note: nearly all actives have a fitted effect of over 45% in size
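AMA1 (3D7) with his tag at 25 nM final met compounds first, then biotinylated RON2 peptide at 25 nM; detection used donor plus acceptor beads, 10 µg/mL apiece, read by AlphaScreen after 30 min at room temperature.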
NS1 function inh: blocks influenza NS1 protein function | 270,000 tested, 0.4% active | Potency, µM (doses to about 46.1 µM); note: actives are rising curves; nearly all actives have a fitted effect of over 50% in size
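In this qHTS, NS1 from influenza A is expressed in budding yeast, where it slows growth. Cells are switched from glucose to 2% galactose medium (pH 6.0, -URA), treated with compound, and growth recovery is read at OD600.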
SARS PLP yeast: blocks SARS-CoV papain-like protease in a yeast assay | S. cerevisiae expressing SARS-CoV PLpro, growth rescue | Potency, µM (titrated, usually from 32.9 µM), most hits filed as activators | 330,000 tested, 0.19% active | AID 485353; note: nearly all actives have a fitted effect of over 55% in size
NS1 inh valid: influenza NS1 function inhibition validation; shares compounds with NS1 function inh; influenza NS1 function cell assay, 15-point titration; activity change, negative = inhibition, % at 32.9 µM; 1,400 tested, under 10 active
Flu PR8 replic: influenza virus titer reduction, NS1 project. MDCK infected influenza A/PR/8/34, virus titer TCID50; hits give low values. virus titer (log TCID50), log10 TCID50 at 5 µM. 95 tested, 30% active. shares compounds with NS1 function inh; call rule not given here
A number is an active result; 0 = inactive; ? = inconclusive; - = no result shown; [ ] = remark or other dose. Compounds with a hit are over-represented: about 0.65% of the library has one in this group of screens. Unless noted, calls come from the whole dose curve.

SMILES | AMA1-RON2 inh | NS1 function inh | SARS PLP yeast | NS1 inh valid | others
CC1CCCC(C)N1C(=O)COC(=O)Cc1ccc(Cl)cc1 (configuration not stated) | 0 | 0 | 0 | -
O=C(NCc1ccco1)c1ccc(Cl)c(S(=O)(=O)N2CCOCC2)c1 | 0 | 0 | 0 | -
COc1c2c(c(OC)c3ccccc13)[C@]1(OC2)O[C@H](CCO)C[C@H](O)[C@H]1O | 0 | - | - | -
CCCn1c(C)cc(/C=C(\C#N)C(=O)OCC(=O)NC(=O)NC(C)(C)C)c1C | 0 | 3.2µM | 0 | 0
O=C(NNC(=O)c1cc(F)c(F)cc1Cl)c1ccc(NS(=O)(=O)c2cccs2)cc1 | 0 | - | 0 | -
N#Cc1ccccc1S(=O)(=O)N1CCN(C(=O)C2CCCCC2)CC1 | 0 | - | 0 | -
c1ccc(Nc2cc(Nc3ccccc3)[nH]n2)cc1 | 0 | 4.5µM | 0 | 0
COc1cccc(NC(=O)CCCOc2cc(=O)n(C)c3ccccc23)c1 | 0 | 0 | 0 | -
Cc1noc(/C=C/N(C)C)c1S(=O)(=O)N1CCCC(C(=O)NC(C)c2ccccc2)C1 (configuration not stated) | 0 | 1.78µM | 0 | ? | Flu PR8 replic=0
Cc1cc(N2CCCC2)nc(-c2ccccc2O)n1 | 0 | 0.71µM | 0 | 0
COc1ccc(CNC(=O)C(c2ccc(C)cc2)N(Cc2cccs2)C(=O)c2ccc3c(c2)OCCO3)cc1 (configuration not stated) | 0 | ? | 0 | -
Cc1cc2cc(CNC(=O)c3ccc(S(=O)(=O)N4CCCC4)cc3)ccc2n1C | 0 | 10µM | 0 | 0
Cc1cc(Nc2ccccc2)c2c([N+](=O)[O-])cc(C)c(C)c2n1 | ? | 0 | 0 | -
CCN(CCCNC(=O)c1nn(C)c2c1CS(=O)(=O)c1ccccc1-2)Cc1ccccc1 | 0 | 0 | 0 | -
Cc1cccc(OCC(=O)N/N=C/c2sc(=O)n(Cc3cccc(C(=O)O)c3)c2Cl)c1 | 0 | 0 | 0 | -
COCCCNC(=O)COc1ccc(Cl)c(C)c1 | 0 | 0 | 0 | -
Cn1ccc2c(N3CCCC3)cc3c(c21)C1CCC3C1 (configuration not stated) | 0 | - | - | -
Cc1ccc(C(=O)Nc2ccccc2C(=O)O)cc1S(=O)(=O)NC1CCCCC1 | 0 | 14.1µM | 0 | 0 | Flu PR8 replic=0
CCOC(=O)C1CCN(C(=O)c2cc(S(=O)(=O)N3CCOCC3)ccc2C)CC1 | 0 | - | 0 | -
CN(C)c1ccc(CNC(=O)C2(C)Cc3c(-c4cccc(C(N)=O)c4)ccnc3O2)cc1 (configuration not stated) | 0 | - | - | -
Cc1cc(C)c2[nH]c(C)c(CN3CCCCCC3)c(=O)c2c1 | 0 | 0 | 0 | -
O=S(=O)(NCCNC/C=C/c1ccc(Br)cc1)c1cccc2cnccc12 | - | 0 | - | -
CCCCCCN(C(=O)CCCCCN1C(=O)NC(c2ccc(-c3ccccc3)cc2)C(C(=O)OCc2ccccc2)=C1C)C(C(=O)NCCCC)C1CCCCC1 (configuration not stated) | - | 0 | 0 | -
CCOC(=O)C1=C(Cn2cnc3ccccc32)NC(=O)NC1c1cc(C)ccc1C (configuration not stated) | 0 | 0 | 0 | -
CCOC(=O)C1C(c2ccc([N+](=O)[O-])cc2)C2C(=O)NN=C2CC1(C)O (configuration not stated) | 0 | 0 | 0 | -
SMILES | AMA1-RON2 inh | NS1 function inh | SARS PLP yeast | NS1 inh valid | others
COC(=O)CSc1nc(N2CCOCC2)c2c(c1C#N)CC(C)(C)OC2 | 0 | 0 | 0 | -
N#CC1=C(N)OC2=C(CC/C2=C\c2ccccc2Cl)C1c1ccccc1Cl (configuration not stated) | 0 | 0 | 0 | -
CCCN(CC(=O)Nc1ccccc1C)C(=O)c1ccc(N2CCCCC2)c([N+](=O)[O-])c1 | 0 | - | 0 | -
O=C(CSc1nc2ccccc2c(=O)n1-c1ccc(F)cc1F)Nc1ccc2c(c1)CCC2 | 0 | 13µM | 0 | 0
O=c1nccc(Nc2ccccc2)[nH]1 | 0 | 0 | 0 | -
Cc1ccc(-n2c(O)c(C=NCCN(C)C)c(=O)[nH]c2=O)cc1 | 0 | 0 | 0 | -
COc1ccc(C2NC(C(=O)O)Cc3c2[nH]c2ccccc32)cc1OC (configuration not stated) | 0 | ? | 0 | 0
Cc1ccc(NC(=O)C(=O)NCCc2c[nH]c3ccccc23)c(C)c1 | 0 | - | 0 | -
COc1ccc(-c2nn(-c3ccccc3)cc2/C=N/O)cc1OC | 0 | 0 | 0 | -
CCOc1ccc(/C=N/NC(=O)Cc2ccccc2)cc1CN1CC2CC(C1)c1cccc(=O)n1C2 (configuration not stated) | 0 | - | 0 | -
CCC(C)(C)n1nnnc1C(c1cc2cc(OC)c(OC)cc2[nH]c1=O)N1CCc2ccccc21 (configuration not stated) | 0 | 14µM | 0 | ?
COC(=O)C1=Nc2ccccc2/C1=C\c1c(O)n(-c2ccc(Br)cc2)c(=O)[nH]c1=O | 0[11.6 µM] | 10µM | 0 | 0
